Screening data: PubChem, National Center for Advancing Translational Sciences (NCATS)
B2AR arrestin: qHTS assay of beta-arrestin-biased ligands of beta2-adrenergic receptor. AID 492947, 2010. 0.02% of 330,000 active. Potency, µM (top dose mostly 46.1 µM), for inactives: top-dose activation, actives largely listed as activators. beta-arrestin recruitment to beta2AR, cell-based reporter;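 also: potency is read from the fitted curve at half-maximal effect; 0% = DMSO controls and full agonism = EC100 isoproterenol or metaproterenol; nearly all actives have a fitted effect of over 65% in size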
Target sequence (P07550 whole entry, looked up): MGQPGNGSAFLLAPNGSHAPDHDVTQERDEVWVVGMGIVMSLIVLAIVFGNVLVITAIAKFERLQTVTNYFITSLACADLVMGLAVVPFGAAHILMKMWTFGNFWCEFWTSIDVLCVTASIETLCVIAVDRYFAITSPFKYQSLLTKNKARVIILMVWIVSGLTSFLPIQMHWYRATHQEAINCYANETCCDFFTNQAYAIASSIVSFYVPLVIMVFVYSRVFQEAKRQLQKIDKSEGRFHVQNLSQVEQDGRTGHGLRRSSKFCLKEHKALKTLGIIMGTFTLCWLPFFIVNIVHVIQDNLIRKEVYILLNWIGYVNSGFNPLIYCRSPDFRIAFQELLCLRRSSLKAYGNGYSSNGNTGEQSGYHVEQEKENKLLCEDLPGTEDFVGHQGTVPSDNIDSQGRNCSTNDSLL
Giardia kill: Small Molecules that selectively kill Giardia lamblia: qHTS; Giardia lamblia trophozoite viability; activity change, % at 7.66 µM, hits read low; 0.15% of 340,000 active; AID 540267, 2011; in the data active = activity change below about -80%; inconclusive = between about -30% and that limit;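 also: parasites exposed to compound for two days anaerobically before the ATP read; % is scaled to controls: 0 for no effect and ±100 for the full control effect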
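Trophozoites 100 cells/well + cpd; 48 hrs, 37 deg C, anaerobic. ATPLite 1-Step added, 15-30 min RT, luminescence read (ATP-based viability).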
Mito fusion yeast: qHTS Assay for Small Molecule Inhibitors of Mitochondrial Division or Activators of Mitochondrial Fusion. AID 485298, 2010. 0.23% of 320,000 active. Potency, µM (doses to about 46.1 µM), for inactives: top-dose growth rescue (activation), actives largely listed as activators. S. cerevisiae fusion-defective mutant growth rescue, CellTiterGlo 48 h; also: potency is read from the fitted curve at half-maximal effect; % of control where 0% means no effect; nearly all actives have a fitted effect of over 45% in size
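Read-out: ATP-based luminescence (CellTiterGlo, 10 min ambient) reporting growth of fusion-defective ts yeast after 48 hours at 37C on glycerol/ethanol YPEG medium in the presence of compound.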
p53 reactivator: qHTS assay for re-activators of p53 using a Luc reporter; Potency, µM (series often up to 92.2 µM), without a hit: top-dose activity change, positive = activation, most hits filed as activators; H1299 p53-A138V BP100-luciferase reporter, luminescence, 24 h; 0.063% of 320,000 active; AID 504706, 2011; also: potency is read from the fitted curve at half-maximal effect; % of control where 0% means no effect; nearly all actives have a fitted effect of over 45% in size
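p53-null H1299 cells stably carrying temperature-sensitive p53-A138V and a BP100-luciferase reporter were pinned with compounds (4-point, 1:5 series) and held 24 hrs at 37 deg C. Luminescence was read 10 min after detection reagent.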
uPA generation: qHTS for Inhibitors of Cell Surface uPA Generation. cell surface uPA generation assay, qHTS. Potency, µM (highest dose often 38.3 µM), inactives show at the highest dose activity change, negative = inhibition, most hits filed as inhibitors. 0.31% of 330,000 active. AID 540303, 2011; active = well fitted inhibition curve with a large enough effect; inconclusive = small, poorly fitted or top-dose-only effect; inactive = no such curve, though single readings can be large or run the other way; tested in mouse RAW 264.7 cells; also: potency is read from the fitted curve at half-maximal effect; % is scaled to controls: 0 for no effect and ±100 for the full control effect; nearly all actives have a fitted effect of over 55% in size
ClpP mod: qHTS Assay for Activators of ClpP. ATP-dependent Clp protease proteolytic subunit (Bacillus subtilis (strain 168)), P80244. purified B. subtilis ClpP, FRET peptide cleavage, 20 min. Potency, µM (series often up to 57.5 µM), for the others: top-dose activity change, negative = active. 1.9% of 340,000 active. AID 651965, 2013; active = well fitted falling curve with a large enough effect; inconclusive = small, poorly fitted or top-dose-only effect; inactive = no such curve, though single readings can be large or run the other way; also: potency is read from the fitted curve at half-maximal effect; the source files actives as falling curves though it sought activators and does not explain the sign; nearly all actives have a fitted effect of over 65% in size
Target sequence (P80244 whole entry, looked up): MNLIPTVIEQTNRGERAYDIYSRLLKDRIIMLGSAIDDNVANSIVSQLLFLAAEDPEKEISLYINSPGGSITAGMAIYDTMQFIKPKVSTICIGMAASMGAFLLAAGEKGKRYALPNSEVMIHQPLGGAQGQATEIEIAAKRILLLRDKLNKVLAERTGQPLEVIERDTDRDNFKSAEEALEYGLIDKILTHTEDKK
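ClpP 10 microg/mL final, pH 8 Tris/KCl buffer with BSA, glycerol, Tween-20; compound pinned in; FRET-FV substrate; RT 20 min; Ex320/Em430; ΔFRET vs ADEP 5.8 microM, DMSO, no enzyme.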
The depositor's hits bear a star; ! = not active in a repeat. The list is not random: actives were taken first. Their share in the collection is about 2.1%. Unless noted, calls follow the shape of the dose curve; as a rule, active = well fitted curve in the direction sought with a large enough effect; inconclusive = small, poorly fitted or top-dose-only effect, or another doubt; inactive = no such curve, though single readings can be large; an effect the other way counts as inactive or inconclusive.

What do the screens show for `CCOc1ccc2[nH]c(=O)c(CN(CCO)C(=O)c3ccc(Br)cc3)cc2c1`?
B2AR arrestin: 0%; Giardia kill: -24; Mito fusion yeast: 2%; p53 reactivator: 1%; uPA generation: -3%; ClpP mod: 32µM*

How did CC(C)c1nc2oc3c(=O)[nH]cnc3c2c2c1CCC2 do in these assays?
B2AR arrestin: 0%; Giardia kill: 8; Mito fusion yeast: -4%; p53 reactivator: 4%; uPA generation: -18%; ClpP mod: 13µM*

How did Cc1ccc(-c2cc(C(=O)NCCCN3CCOCC3)c3ccccc3n2)cc1 do in these assays?
B2AR arrestin: -1%; Giardia kill: 11; Mito fusion yeast: -5%; p53 reactivator: 0%; uPA generation: -1%; ClpP mod: 1%

How did COc1ccccc1Nc1nc(-c2sc(NC(=O)C(C)(C)C)nc2C)cs1 do in these assays?
B2AR arrestin: -3%; Giardia kill: 4; Mito fusion yeast: -6%; p53 reactivator: 17%; uPA generation: 5.6µM*; ClpP mod: -11%

Results for CCCn1c(=O)[nH]c(=O)c2c1nc(-c1ccc(C#N)cc1)n2CCOC ?
B2AR arrestin: 0%; Giardia kill: -1; Mito fusion yeast: 2%; p53 reactivator: -4%; uPA generation: -4%

How did Cc1ccc(-c2nc(C(Cl)Cl)c3ccccc3n2)cc1 do in these assays?
B2AR arrestin: 0%; Giardia kill: 10; Mito fusion yeast: -3%; p53 reactivator: 27%; uPA generation: 1µM*; ClpP mod: -1%

Results for O=C(OCC#CCSc1nnc(-c2cccc3ccccc23)o1)c1ccco1 ?
B2AR arrestin: 0%; Giardia kill: 6; Mito fusion yeast: -4%; p53 reactivator: 2%; uPA generation: -10%; ClpP mod: 28µM*

How did O=C1NC(c2cccc(OCc3ccccc3)c2)Nc2ccccc21 (centres undefined) do in these assays?
Giardia kill: -16; uPA generation: -9%; ClpP mod: 32µM*

What do the screens show for `CCOCCCn1c(=N)c(C(=O)NCC2CCCO2)cc2c(=O)n3cccc(C)c3nc21` (centres undefined)?
ClpP mod: 4%

How did CC(C)(C)C(=O)Nc1ccc2oc(-c3cc(F)c(F)cc3Cl)nc2c1 do in these assays?
B2AR arrestin: -1%; Giardia kill: -21; Mito fusion yeast: 13%; p53 reactivator: inconclusive; uPA generation: -5%; ClpP mod: 32µM*

How did CC(=O)NNC(=O)c1csc(-c2csc(C)n2)n1 do in these assays?
B2AR arrestin: -1%; Giardia kill: -6; Mito fusion yeast: -9%; p53 reactivator: -3%; uPA generation: 0%; ClpP mod: 32µM*

What do the screens show for `CCOC(=O)C1=C(C)NC(C)=C(C(=O)OC)C1c1cccc([N+](=O)[O-])c1` (centres undefined)?
B2AR arrestin: -1%; Giardia kill: -13; Mito fusion yeast: -21%; p53 reactivator: -3%; uPA generation: 2%; ClpP mod: 2%

Results for CCC(=O)Nc1cc2nn(-c3ccc(C)cc3)nc2cc1C ?
B2AR arrestin: 1%; Giardia kill: inconclusive; Mito fusion yeast: 13%; p53 reactivator: 12%; uPA generation: -7%; ClpP mod: 5%

How did NS(=O)(=O)c1ccc(N/N=C/c2cn(-c3ccccc3)nc2-c2cccs2)cc1 do in these assays?
B2AR arrestin: 0%; Giardia kill: -9; Mito fusion yeast: 11%; p53 reactivator: 6%; uPA generation: -10%; ClpP mod: 16µM*

What do the screens show for `Cc1cc(C)c2c(n1)nn1c(C)c(CCC(=O)Nc3cccc(C)c3C)c(C)nc21`?
ClpP mod: 5%

What do the screens show for `CC(C)c1ccc(Nc2c(-c3ccccn3)nc3ccccn23)cc1`?
ClpP mod: -4%

How did C=CCSc1nnc(-c2cc3c(-c4ccccc4)nn(C)c3s2)n1C do in these assays?
B2AR arrestin: 0%; Giardia kill: -2; Mito fusion yeast: 2%; p53 reactivator: 5%; uPA generation: 1%; ClpP mod: 28µM*

How did Cc1ccccc1CN1C(=O)c2ccccc2S(=O)(=O)c2ccc(C(=O)OCC3CCCO3)cc21 (centres undefined) do in these assays?
ClpP mod: -4%

How did Cc1ccc(C(C)C)c(OCC(=O)Nc2ccc(S(=O)(=O)Nc3onc(C)c3C)cc2)c1 do in these assays?
ClpP mod: 0%

How did O=C(C[n+]1cccc2cccc(O)c21)c1ccc(Cl)cc1 do in these assays?
ClpP mod: -3%

What do the screens show for `COCCn1c(=O)[nH]c2cc(C(=O)NCCCN3CCN(c4ccc(F)cc4)CC3)ccc2c1=O`?
B2AR arrestin: 0%; Giardia kill: 8; Mito fusion yeast: 1%; p53 reactivator: 3%; uPA generation: 1%; ClpP mod: 28µM*

What do the screens show for `O=C(O)COc1ccccc1/C=C1\C(=O)Nc2ccc(Br)cc21`?
B2AR arrestin: 0%; Giardia kill: -13; Mito fusion yeast: -1%; uPA generation: -4%; ClpP mod: 25µM*

Results for CCc1nc(N)c(C#N)c(-c2ccco2)c1C ?
B2AR arrestin: -1%; Giardia kill: -9; Mito fusion yeast: 15%; p53 reactivator: -4%; uPA generation: -7%; ClpP mod: -13%

How did COc1ccc(NC(=O)CCCn2nc(C)c3sc4ccccc4c3c2=O)cc1 do in these assays?
ClpP mod: -1%

How did CCn1cc(C(=O)NCc2ccc(F)cc2)c(=O)c2cc(S(=O)(=O)N(C)C)ccc21 do in these assays?
ClpP mod: -8%

How did CC(C)NC(=O)N1CCN(S(=O)(=O)c2ccc3c(ccn3C)c2)CC1 do in these assays?
ClpP mod: 0%

How did COc1ccc2nc(NC(=O)c3ccccc3C(=O)O)sc2c1 do in these assays?
B2AR arrestin: 0%; Giardia kill: -15; Mito fusion yeast: 5%; p53 reactivator: 12%; uPA generation: -15%; ClpP mod: 1%
